From PubChem BioAssay AID1159580 (chemical genetic matrix, 2015)
Several values for one entry are separate records, joined by “and”; a condition that tells them apart may be missing. Identical values can stand only once. About 2,000 (36%) of roughly 5,500 compounds were called active. Not shown: some 18% with an inconclusive outcome. No stated cut-off is given here; in the data, active means normalized growth mostly below about 0.91 (no sharp cut-off); inconclusive means no clear call, values can overlap the other calls; inactive means mostly above about 0.92. The list shows a part of the results.

Assay: chemical genetic growth profiling, strain panel (AID 1159580);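 further: tested at 20 µM; growth read once vehicle control cultures reached saturation at 30 °C; 1 = growth at the plate median or of vehicle wells; lower values mean less growth of the strain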
Details: S. cerevisiae deletion strains, growth OD
[1] = locus YHR030C, strain SLT2, hits give low values
[2] = locus YHR079C, strain IRE1, hits give low values
[3] = locus YJL095W, strain BCK1, hits give low values
[4] = locus YJR066W, strain TOR1, hits give low values
[5] = locus YLR113W, strain HOG1, hits give low values
[6] = locus YNL183C, strain NPR1, hits give low values
[7] = locus YOR231W, strain MKK1, hits give low values
[8] = locus YPL256C, strain CLN2, hits give low values

Measured: normalized growth

COc1ccc(-c2cc(=O)c3c(O)c(OC)c(O[C@H]4O[C@H](CO[C@@H]5O[C@@H](C)[C@H](O)[C@@H](O)[C@H]5O)[C@@H](O)[C@H](O)[C@H]4O)cc3o2)cc1
inactive: locus YAL021C, strain ccr4, hits give low values 1.02 | locus YAL026C, strain drs2, hits give low values 1 | locus YAL030W, strain snc1, hits give low values 1.01 | locus YBL061C, strain skt5, hits give low values 0.996 | locus YBR009C, strain hhf1, hits give low values 1 | locus YBR021W, strain FUR4, hits give low values 1.02 | locus YBR023C, strain chs3, hits give low values 0.996 | locus YBR171W, strain sec66, hits give low values 0.989 | locus YBR229C, strain ROT2, hits give low values 1.01 | locus YBR231C, strain swc5, hits give low values 0.977 | locus YBR279W, strain paf1, hits give low values 0.987 | locus YCL011C, strain gbp2, hits give low values 0.991 | locus YCL016C, strain dcc1, hits give low values 1.01 | locus YCL029C, strain bik1, hits give low values 1.04 | locus YCL061C, strain MRC1, hits give low values 1 | locus YCL069W, strain vba3, hits give low values 1 | locus YCR088W, strain abp1, hits give low values 1.01 | locus YDL005C, strain med2, hits give low values 1 | locus YDL035C, strain GPR1, hits give low values 1.02 | locus YDL040C, strain nat1, hits give low values 0.98 | locus YDL074C, strain BRE1, hits give low values 1.01 | locus YDL101C, strain DUN1, hits give low values 1.02 | locus YDL185W, strain tfp1, hits give low values 1.01 | locus YDL192W, strain arf1, hits give low values 1.01 | locus YDR001C, strain nth1, hits give low values 1 | locus YDR069C, strain doa4, hits give low values 0.967 | locus YDR101C, strain arx1, hits give low values 1.02 | locus YDR137W, strain rgp1, hits give low values 1.05 | locus YDR150W, strain NUM1, hits give low values 1.01 | locus YDR159W, strain sac3, hits give low values 0.995 | locus YDR162C, strain NBP2, hits give low values 1.03 | locus YDR195W, strain ref2 0.978 | locus YDR297W, strain sur2, hits give low values 0.988 | locus YDR318W, strain mcm21, hits give low values 1.02 | locus YDR334W, strain swr1, hits give low values 0.99 | locus YDR335W, strain msn5, hits give low values 1 | locus YDR388W, hits give low values 1.01 | locus YDR392W, strain spt3, hits give low values 0.981 | locus YDR502C, strain sam2, hits give low values 1.01 | locus YEL003W, strain gim4, hits give low values 0.982 | locus YEL037C, strain rad23, hits give low values 1 | locus YEL061C, strain CIN8 (second series), hits give low values 0.996 | locus YER015W, strain faa2, hits give low values 0.984 | locus YER016W, strain bim1, hits give low values 0.992 | locus YER110C, hits give low values 1.02 | locus YER111C, strain swi4, hits give low values 0.979 | locus YER155C, strain BEM2 (second series), hits give low values 0.972 | locus YER155C, strain BEM2, hits give low values 1.04 | locus YER167W, strain BCK2, hits give low values 1.02 | locus YFR010W, strain ubp6, hits give low values 0.994 | locus YGL078C, strain dbp3, hits give low values 1.01 | locus YGL086W, strain mad1, hits give low values 1.01 | locus YGL167C, strain pmr1, hits give low values 0.983 | locus YGL173C, strain kem1, hits give low values 0.996 | locus YGL227W, strain vid30, hits give low values 1 | locus YGL240W, strain doc1, hits give low values 0.998 | locus YGL248W, strain PDE1, hits give low values 1.01 | locus YGL253W, strain hxk2, hits give low values 1 | locus YGR078C, strain PAC10, hits give low values 0.999 | locus YGR135W, strain pre9, hits give low values 0.993 | locus YGR229C, strain SMI1, hits give low values 1.16 | locus YGR252W, strain gcn5, hits give low values 0.955 | locus YHR013C, strain ard1, hits give low values 1 | locus YHR027C, strain rpn1, hits give low values 0.99 | [1] 1.02 and 0.993 | locus YHR079C, strain IRE1 (second series), hits give low values 1.01 | [2] 1.01 | locus YHR094C, strain hxt1, hits give low values 1.01 | locus YHR129C, strain ARP1, hits give low values 1 | locus YHR142W, strain chs7, hits give low values 1.01 | locus YHR200W, strain rpn10, hits give low values 1.01 | locus YIL066C, strain RNR3, hits give low values 1.02 | locus YIL073C, strain SPO22, hits give low values 1.08 | locus YIL125W, strain kgd1, hits give low values 1.01 | locus YIR030C, strain dcg1, hits give low values 1.02 | locus YJL092W, strain hpr5, hits give low values 0.994 | locus YJL095W, strain BCK1 (second series), hits give low values 1 | [3] 1.02 and 0.995 | locus YJL115W, strain asf1, hits give low values 0.999 | locus YJL129C, strain trk1, hits give low values 0.994 | locus YJL134W, strain LCB3, hits give low values 1.02 | locus YJL154C, strain vps35, hits give low values 1 | locus YJL164C, strain tpk1, hits give low values 1 | locus YJL166W, strain qcr8, hits give low values 1 | locus YJL168C, strain set2, hits give low values 1 | locus YJL187C, strain SWE1 (second series), hits give low values 1.01 | locus YJL187C, strain SWE1, hits give low values 1.02 | [4] 0.906 | locus YKL009W, strain mrt4, hits give low values 1.05 | locus YKL068W, hits give low values 1.02 | locus YKL085W, strain MDH1 (second series), hits give low values 1.02 | locus YKL085W, strain MDH1, hits give low values 1.02 | locus YKL160W, strain elf1, hits give low values 0.997 | locus YKL190W, strain CNB1, hits give low values 1.01 | locus YKR001C, strain vps1, hits give low values 1.01 | locus YKR026C, strain gcn3, hits give low values 0.992 | locus YKR091W, strain srl3, hits give low values 0.998 | locus YLL001W, strain dnm1, hits give low values 1 | locus YLL026W, hits give low values 0.998 | locus YLL041C, strain sdh2, hits give low values 1 | locus YLR027C, strain aat2, hits give low values 0.988 | locus YLR039C, strain RIC1, hits give low values 1.1 | locus YLR058C, strain SHM2, hits give low values 1.02 | locus YLR102C, strain apc9, hits give low values 1.02 | [5] 1.04 | locus YLR221C, strain rsa3, hits give low values 0.995 | locus YLR258W, strain gsy2, hits give low values 1.02 | locus YLR262C, strain YPT6 (second series), hits give low values 1.03 | locus YLR268W, strain sec22, hits give low values 1.03 | locus YLR320W, strain mms22, hits give low values 0.998 | locus YLR342W, strain FKS1 (second series), hits give low values 1.03 | locus YLR342W, strain FKS1, hits give low values 1 | locus YLR357W, strain rsc2, hits give low values 0.964 | locus YLR370C, strain arc18, hits give low values 0.995 | locus YLR371W, strain rom2, hits give low values 1.03 | locus YLR384C, strain iki3, hits give low values 0.978 | locus YLR418C, strain cdc73, hits give low values 1.03 | locus YML016C, strain PPZ1, hits give low values 0.991 | locus YML032C, strain rad52, hits give low values 1.03 | locus YML120C, strain ndi1, hits give low values 1.01 | locus YML124C, strain tub3, hits give low values 1.02 | locus YMR058W, strain fet3, hits give low values 0.928 | locus YMR078C, strain ctf18, hits give low values 1.02 | locus YMR125W, strain sto1, hits give low values 1 | locus YMR129W, hits give low values 0.996 | locus YMR205C, strain PFK2, hits give low values 1.05 | locus YMR223W, strain ubp8, hits give low values 1.01 | locus YMR231W, strain pep5, hits give low values 0.96 | locus YMR307W, strain GAS1, hits give low values 1.08 | locus YNL067W, strain RPL9B, hits give low values 1.01 | locus YNL071W, strain lat1, hits give low values 1.01 | locus YNL128W, strain TEP1, hits give low values 1.03 | [6] 0.938 | locus YNL209W, strain ssb2, hits give low values 0.986 | locus YNL233W, strain BNI4, hits give low values 1.01 | locus YNL248C, strain rpa49, hits give low values 0.996 | locus YNL250W, strain rad50, hits give low values 1.04 | locus YNL271C, strain bni1, hits give low values 1.01 | locus YNL298W, strain CLA4, hits give low values 1.02 | locus YNL307C, strain MCK1, hits give low values 1.01 | locus YNL322C, strain KRE1 (second series), hits give low values 1 | locus YNR049C, strain mso1, hits give low values 1 | locus YNR052C, strain pop2, hits give low values 1.01 | locus YOL012C, strain htz1 0.859 | locus YOL147C, strain pex11, hits give low values 0.996 | locus YOR001W, strain rrp6, hits give low values 0.98 | locus YOR061W, strain CKA2, hits give low values 1.02 | locus YOR069W, strain VPS5, hits give low values 1.01 | locus YOR070C, strain gyp1, hits give low values 0.985 | locus YOR080W, strain dia2, hits give low values 0.992 | locus YOR083W, strain WHI5, hits give low values 0.998 | locus YOR106W, strain vam3, hits give low values 0.992 | locus YOR136W, strain idh2, hits give low values 1.02 | locus YOR144C, strain elg1, hits give low values 1.02 | locus YOR184W, strain ser1, hits give low values 1.04 | [7] 1.03 | locus YOR265W, strain rbl2, hits give low values 1.02 | locus YOR270C, strain vph1, hits give low values 0.993 | locus YOR290C, strain snf2, hits give low values 0.992 | locus YOR316C, strain cot1, hits give low values 1.02 | locus YPL051W, strain arl3, hits give low values 0.995 | locus YPL078C, strain atp4, hits give low values 1.03 | locus YPL106C, strain sse1, hits give low values 0.974 | locus YPL240C, strain hsp82, hits give low values 0.995 | locus YPL241C, strain CIN2, hits give low values 1.01 | [8] 0.994 | locus YPR119W, strain clb2, hits give low values 1.01 | locus YPR141C, strain kar3, hits give low values 1.02 | locus YPR163C, strain tif3, hits give low values 0.999 | locus YPR167C, strain met16, hits give low values 1.01 | strain wtn01, hits give low values 1.01

COc1ccc(-c2cc(=O)c3c(OC)c(OC)c(OC)cc3o2)cc1OC
inactive: [1] 1.03 | [2] 1.02 | [3] 0.974 | [4] 0.99 | [5] 0.968 | [6] 0.936 | [7] 1.02 | [8] 1
